High-throughput results as filed in PubChem BioAssay.
The list is not random: actives were taken first. Their share in the collection is about 6.7%.
Anthrax LF prot: blocks Bacillus anthracis lethal factor protease; P15917; multiplex microsphere protease cleavage assay, LF; inhibition, % at 10 µM; 0.12% of 360,000 active
GDH-TPI counter: counter-screen for M. tuberculosis FBA inhibitors: GDH-TPI coupled enzymes. inhibition, % at 4.8 µM. AID 588335. GDH-TPI coupled enzyme counterscreen, NADH absorbance. 1.2% of 360,000 active; in the data active = inhibition above about 30%
BoNT-A LC inh2: inhibitors of Botulinum neurotoxin A light chain protease | AID 588499 | 0.17% of 360,000 active | multiplex microsphere protease substrate cleavage, flow cytometry | inhibition, % at 10 µM
BoNT F protease: inhibitors of Botulinum neurotoxin F light chain protease; Multiplex microsphere protease cleavage assay, flow cytometry; inhibition, % at 10 µM; 0.22% of 360,000 active; AID 588497; in the data active = inhibition above about 35%, passing the limit was not always enough; inconclusive = no clear call, values can overlap the other calls
Bead autofluor: compound fluorescence in toxin protease inhibitor counterscreen. compound autofluorescence counterscreen, microsphere flow cytometry; active compounds read high. fluorescence intensity (test concentration not listed). 3.1% of 360,000 active. AID 624483; in the data active = fluorescence intensity above about 16000; inconclusive = no clear call, values can overlap the other calls
FBA Mtb inh: Mtb fructose-bisphosphate aldolase inhibition | purified M. tuberculosis FBA, fluorescence read-out | inhibition, % at 1 µM | P9WQA3 | 2.3% of 360,000 active; in the data active = inhibition above about 27%
Target sequence (P9WQA3 whole entry, looked up): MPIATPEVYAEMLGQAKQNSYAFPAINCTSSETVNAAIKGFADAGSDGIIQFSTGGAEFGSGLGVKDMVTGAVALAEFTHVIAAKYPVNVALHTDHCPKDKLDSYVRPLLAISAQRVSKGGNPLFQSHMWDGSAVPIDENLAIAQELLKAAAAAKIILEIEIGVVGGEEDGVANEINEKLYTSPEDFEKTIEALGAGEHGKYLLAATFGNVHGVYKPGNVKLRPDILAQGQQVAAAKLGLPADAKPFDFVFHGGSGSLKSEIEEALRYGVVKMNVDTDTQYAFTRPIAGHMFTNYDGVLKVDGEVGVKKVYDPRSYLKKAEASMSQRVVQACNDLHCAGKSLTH
BoNTA LC inh 2: BoNT/A light chain protease inhibition; shares compounds with BoNT-A LC inh2; inhibition, % at 10 µM; multiplex microsphere protease cleavage assay, flow cytometry; 10% of 150 active; AID 602325; in the data active = inhibition above about 24%
LF protease CP2: blocks anthrax lethal factor protease | shares compounds with BoNT-A LC inh2 | multiplex microsphere protease cleavage assay | inhibition, % at 10 µM | 7% of 150 active; in the data active = inhibition above about 25%
BoNT-F LC CP2: BoNT/F light chain protease inhibition; shares compounds with BoNT-A LC inh2; multiplex microsphere protease cleavage assay, flow cytometry; inhibition, % at 10 µM; 7% of 150 active; AID 602336; in the data active = inhibition above about 25%
Numbers stand for hits. Cut-off read from the data, not from the text of the source, unless noted: active = inhibition above about 30%; inconclusive = no clear call, values can overlap the other calls; inactive = below that.

How did O=C(Nc1ccc(C(=O)O)cc1)/C(=C\c1ccco1)NC(=O)c1ccccc1 do in these assays?
Anthrax LF prot: inactive; GDH-TPI counter: inactive; BoNT-A LC inh2: inactive; BoNT F protease: inactive; Bead autofluor: inactive; FBA Mtb inh: inactive

Results for Cc1cc2cc(CNC(=O)c3ccc(S(=O)(=O)N4CCCC4)cc3)ccc2n1C ?
Anthrax LF prot: inactive; GDH-TPI counter: inactive; BoNT-A LC inh2: 80; BoNT F protease: inactive; Bead autofluor: inactive; FBA Mtb inh: inactive; BoNTA LC inh 2: inactive; LF protease CP2: inactive; BoNT-F LC CP2: inactive

What do the screens show for `CN=c1nc(-c2ccccc2)n(-c2ccccc2)s1`?
Anthrax LF prot: inactive; GDH-TPI counter: inactive; BoNT-A LC inh2: inactive; BoNT F protease: 48; Bead autofluor: inactive; FBA Mtb inh: inactive; BoNTA LC inh 2: inactive; LF protease CP2: inactive; BoNT-F LC CP2: inactive

How did CN(C)CCNC(=O)c1cccc2nc3c(ccc4ccccc43)nc12 do in these assays?
Anthrax LF prot: 42; GDH-TPI counter: inactive; BoNT-A LC inh2: 44; BoNT F protease: inactive; Bead autofluor: inactive; FBA Mtb inh: inactive; BoNTA LC inh 2: inactive; LF protease CP2: inactive; BoNT-F LC CP2: inactive

Results for Cc1ccccc1OC(C)C(=O)N1CCC(Cc2ccccc2)CC1 (stereo unspecified) ?
Anthrax LF prot: inactive; GDH-TPI counter: inactive; BoNT-A LC inh2: inactive; BoNT F protease: inactive; Bead autofluor: inactive; FBA Mtb inh: inactive

How did CCCCNc1nnc(SCC(=O)N2CCN(S(=O)(=O)c3ccc4ccccc4c3)CC2)s1 do in these assays?
Anthrax LF prot: inactive; GDH-TPI counter: inactive; BoNT-A LC inh2: inactive; BoNT F protease: inactive; Bead autofluor: inactive; FBA Mtb inh: inactive

Results for CCCCn1nnnc1C(c1ccc(OC)cc1)N1CCC2(CC1)C(=O)NCN2c1ccccc1 (stereo unspecified) ?
Anthrax LF prot: inactive; BoNT-A LC inh2: inactive; BoNT F protease: inactive; Bead autofluor: inactive; FBA Mtb inh: inactive

What do the screens show for `CCN(CC)S(=O)(=O)c1cccc(NC(=O)COC(=O)c2cncc(Br)c2)c1`?
Anthrax LF prot: 39; GDH-TPI counter: inactive; BoNT-A LC inh2: inactive; BoNT F protease: inactive; Bead autofluor: inactive; FBA Mtb inh: inactive; BoNTA LC inh 2: inactive; LF protease CP2: inactive; BoNT-F LC CP2: inactive

Results for COC(=O)c1sc2ccccc2c1NC(=O)c1cccs1 ?
Anthrax LF prot: inactive; GDH-TPI counter: inactive; BoNT-A LC inh2: inactive; BoNT F protease: inactive; Bead autofluor: inactive; FBA Mtb inh: inactive

What do the screens show for `COC(=O)N(C)C[C@H]1OCc2cnnn2CCCC(=O)N([C@@H](C)CO)C[C@@H]1C`?
Anthrax LF prot: inactive; GDH-TPI counter: inactive; BoNT-A LC inh2: inactive; BoNT F protease: inactive; Bead autofluor: inactive; FBA Mtb inh: inactive

What do the screens show for `CCOC(=O)c1c(C)c(C(=O)Nc2ccccc2)c(C)n1CC`?
Anthrax LF prot: inactive; GDH-TPI counter: inactive; BoNT-A LC inh2: inactive; BoNT F protease: inactive; Bead autofluor: inactive; FBA Mtb inh: inactive

Results for O=C(CCn1cccn1)N1CCCC(Nc2ccc(F)c(F)c2)C1 (stereo unspecified) ?
Anthrax LF prot: inactive; GDH-TPI counter: inactive; BoNT-A LC inh2: inactive; BoNT F protease: inactive; Bead autofluor: inactive; FBA Mtb inh: inactive

How did CN(CC(=O)NC1CCN(Cc2ccccc2)CC1)S(=O)(=O)c1ccc(Cl)cc1 do in these assays?
Anthrax LF prot: 54; GDH-TPI counter: inactive; BoNT-A LC inh2: inactive; BoNT F protease: 74; Bead autofluor: inactive; FBA Mtb inh: inactive; BoNTA LC inh 2: inactive; LF protease CP2: inactive; BoNT-F LC CP2: inactive

Results for Cc1cc2cc(CNC(=O)c3ccc(S(=O)(=O)N4CCCCC4)cc3)ccc2n1C ?
Anthrax LF prot: inactive; GDH-TPI counter: inactive; BoNT-A LC inh2: 80; BoNT F protease: inactive; Bead autofluor: inactive; FBA Mtb inh: inactive; BoNTA LC inh 2: inactive; LF protease CP2: inactive; BoNT-F LC CP2: inactive

Results for COc1ccc(Cc2c(-c3ccc(OC)c(OC)c3)nc3cc(C)c(Br)c(C)n23)c(C)c1 ?
Anthrax LF prot: inactive; BoNT-A LC inh2: inactive; BoNT F protease: inactive; Bead autofluor: inactive; BoNTA LC inh 2: inactive; LF protease CP2: inactive; BoNT-F LC CP2: inactive

Results for COc1ccc(C(CNC(=O)c2ccc(C)c(S(=O)(=O)N3CCCCC3)c2)N2CCCC2)cc1 (stereo unspecified) ?
Anthrax LF prot: 56; GDH-TPI counter: inactive; BoNT-A LC inh2: inactive; BoNT F protease: 86; Bead autofluor: inactive; FBA Mtb inh: inactive; BoNTA LC inh 2: inactive; LF protease CP2: inactive; BoNT-F LC CP2: inactive

What do the screens show for `O=C(NCc1ccccn1)c1cc(-c2ccc(Br)cc2)nc2ccccc12`?
Anthrax LF prot: inactive; GDH-TPI counter: inactive; BoNT-A LC inh2: inactive; BoNT F protease: inactive; Bead autofluor: inactive; FBA Mtb inh: inactive

What do the screens show for `CN(C)c1ccc(/C=C2/C[N+](C)(C)C/C(=C/c3ccc(N(C)C)cc3)C2=O)cc1`?
Anthrax LF prot: 41; GDH-TPI counter: inactive; BoNT-A LC inh2: 86; BoNT F protease: inactive; Bead autofluor: inactive; FBA Mtb inh: inactive; BoNTA LC inh 2: 48; LF protease CP2: 28; BoNT-F LC CP2: inactive

Results for O=C(COC(=O)c1cncc(Br)c1)NC12CC3CC(CC(C3)C1)C2 ?
Anthrax LF prot: 58; GDH-TPI counter: inactive; BoNT-A LC inh2: 72; BoNT F protease: inactive; Bead autofluor: inactive; FBA Mtb inh: inactive; BoNTA LC inh 2: 29; LF protease CP2: 30; BoNT-F LC CP2: inactive

What do the screens show for `Cc1ccc(S(N)(=O)=O)cc1`?
Anthrax LF prot: inactive; GDH-TPI counter: inactive; BoNT-A LC inh2: inactive; BoNT F protease: inactive; Bead autofluor: inactive; FBA Mtb inh: inactive

How did O=C(O)c1nn(-c2cccc(C(F)(F)F)c2)ccc1=O do in these assays?
Anthrax LF prot: inactive; GDH-TPI counter: inactive; BoNT-A LC inh2: inactive; BoNT F protease: inactive; Bead autofluor: inactive; FBA Mtb inh: inactive

What do the screens show for `CCOc1ccc(NC(=O)CN(C)C(=O)c2ccc3c(c2)S(=O)(=O)N=C2CCCCCN23)cc1OCC`?
Anthrax LF prot: 110; GDH-TPI counter: inactive; BoNT-A LC inh2: 94; BoNT F protease: 87; Bead autofluor: inactive; FBA Mtb inh: inactive; BoNTA LC inh 2: inactive; LF protease CP2: inactive; BoNT-F LC CP2: inactive

Results for Cc1ccc2oc(C(=O)N(Cc3ccc(N(C)C)cc3)C3CCS(=O)(=O)C3)c(C)c2c1 (stereo unspecified) ?
Anthrax LF prot: inactive; GDH-TPI counter: inactive; BoNT-A LC inh2: inactive; BoNT F protease: inactive; Bead autofluor: inactive; FBA Mtb inh: inactive

What do the screens show for `COc1ccc(Cc2c(-c3ccc(OC)c(OC)c3)nc3c(C)cc(Br)cn23)c(C)c1`?
Anthrax LF prot: inactive; BoNT-A LC inh2: 32; BoNT F protease: inactive; Bead autofluor: inactive; FBA Mtb inh: inactive; BoNTA LC inh 2: inactive; LF protease CP2: inactive; BoNT-F LC CP2: inactive
